The target of this assay is Torsin-1A (Homo sapiens) (UniProt O14656). The experiment in a line: TOR1A wild-type binding on microarray – cell lysate, small-molecule microarray, lysate, 635/667 nm, primary screen (AID 1149). The settings on record: COS7 hTOR1A-WT lysate, 635 nm fluorescence, higher = more signal.
Chain of Torsin-1A (Homo sapiens) (O14656 whole entry, looked up): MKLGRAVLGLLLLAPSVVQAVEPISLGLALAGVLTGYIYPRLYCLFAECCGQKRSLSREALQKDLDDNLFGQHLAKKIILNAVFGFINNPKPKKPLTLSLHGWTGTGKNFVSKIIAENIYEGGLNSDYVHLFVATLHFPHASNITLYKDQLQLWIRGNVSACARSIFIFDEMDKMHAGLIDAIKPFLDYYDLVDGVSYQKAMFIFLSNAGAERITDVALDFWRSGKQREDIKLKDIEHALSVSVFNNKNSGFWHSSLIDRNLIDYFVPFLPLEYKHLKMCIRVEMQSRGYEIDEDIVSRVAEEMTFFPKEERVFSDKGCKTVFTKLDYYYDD
For `C=CCC(OC(C)=O)[C@@H]1[C@@H](N(Cc2cccc3ccccc23)C(=O)c2cccc3ccccc23)c2cc(OCCCO)ccc2N1C(=O)c1ccc2ccccc2n1` (stereo partly specified), the composite z-score is -0.309.
As to `COc1ccc(C(O)C2C=CC3C(=O)NC(=O)C3N2Nc2ccccn2)cc1OCc1ccccc1` (stereo unspecified), the composite z-score is -0.209.
Turning to `CCCN1C(=O)[C@@]2(CCC(=O)OC(C)(C)C)N=C(c3ccc(OCCCO)cc3)O[C@H]2c2ccccc21`, the composite z-score was -0.0821.
As to `COc1cccc(C(=O)O[C@H]2CC[C@]3(C)C4=C(CCC3C2(C)C)[C@]2(C)CC[C@H]([C@H](C)CCCC(C)C)[C@@]2(C)CC4)c1` (stereo partly specified), the composite z-score was 0.637.
In turn, `COc1cc2c(cc1OC)CN(C(=O)[C@@H]1[C@H]3C(=O)O[C@H](c4ccccc4)[C@H](c4ccccc4)N3[C@H](c3ccccc3OCCO)[C@@]13C(=O)Nc1ccc(C#CCNC(N)=O)cc13)CC2` returned a composite z-score of 0.593.
In turn, `CN(C)CCCCNC(=O)[C@H]1C[C@H]2C(=O)N[C@@H](Cc3ccccc3)C(=O)N2[C@H]1c1ccc(O)cc1` displayed a composite z-score of 1.87.
Next, `COc1ccc(CCN2C(=O)[C@@]3(Cc4ccccc42)c2ccccc2C(=O)N(Cc2ccccc2Cl)[C@H]3c2ccc(CO)cc2)cc1`: -0.921; `CCCCCCCCCCC(O)C1C=CC2C(=O)N(Cc3ccccc3)C(=O)C2N1n1cnnc1` (stereo unspecified): 0.0668.
For `COCCOC(=O)N1C(=O)[C@@]2(c3cc(C#CCC(C(=O)OC)C(=O)OC)ccc31)[C@H](C(=O)N1CCN(c3ncccn3)CC1)[C@H]1C(=O)O[C@H](c3ccccc3)[C@H](c3ccccc3)N1[C@@H]2c1ccc(OCCO)cc1`, the composite z-score was 0.2.
`C=C(COC)C(=O)CC[C@@H](OC(=O)c1cccnc1)c1ccc(CO)o1` showed a composite z-score of 0.247.
Molecule `C=C[C@@H](COC(C)=O)N(Cc1ccc([N+](=O)[O-])cc1)S(=O)(=O)c1ccc(Br)cc1` displayed a composite z-score of 0.474.
`O=C1O[C@@H](c2ccccc2)[C@@H](c2ccccc2)N2[C@@H](c3ccc(O)cc3)[C@]3(C(=O)Nc4ccc(C#CC5(O)CCCCCC5)cc43)[C@@H](C(=O)N3CCCCCCC3)[C@H]12` gave a composite z-score of 2.71.
Molecule `COC(=O)C[C@@H]1C[C@H](C)[C@]2(O1)C(=O)N(Cc1ccccc1)c1ccc(NC(C)=O)cc12` registered a composite z-score of 0.0771.
In the case of `CC(C)(C)N1CC=CC23O[C@@H]4C=CCOC(=O)[C@@H]4[C@H]2C(=O)N(CCCCCO)[C@@H]3C1=O` (stereo partly specified), the composite z-score is -0.803.
As for `C=CCN1C(=O)[C@]2(O[C@H](CCO)[C@@H]([Si](C)(C)c3ccc(OC)cc3)[C@@H]2C)c2cc(NC(=O)[C@H](C)O)ccc21`, the composite z-score worked out at 0.725.
Molecule `C=CC(=C)C1=CCO[C@@H]1[C@H]1CCCN1S(=O)(=O)c1ccccc1[N+](=O)[O-]` displayed a composite z-score of 0.343.
Turning to `COc1ccc(NN2C(C(O)c3ccc(OC)c(OCc4ccccc4)c3)C=CC3C(=O)N(C4CCCCC4)C(=O)C32)cc1` (stereo unspecified), the composite z-score is -0.196.
Molecule `[N-]=[N+]=NCc1ccccc1[C@@H]1OC(c2ccc(OCCCO)cc2)=N[C@]1(Cc1ccccc1)C(=O)N1CCCCC1` gave a composite z-score of -0.451.
The molecule `CC(C)(C)N1CC=CC23O[C@@H]4/C=C\CCCOC(=O)C4[C@H]2C(=O)N(CCO)[C@@H]3C1=O` (stereo partly specified) displayed a composite z-score of -0.769.
In turn, `O=C1O[C@H](c2ccccc2)[C@H](c2ccccc2)N2[C@H]1[C@@H](C(=O)O)[C@]1(C(=O)Nc3ccc(C#CC4=CCCCC4)cc31)[C@H]2c1ccc(OCCO)cc1` registered a composite z-score of 0.586.
The molecule `COC(=O)C[C@H]1O[C@]2(C(=O)N(Cc3ccccc3)c3ccc(NC(C)=O)cc32)[C@@H](C)[C@@H]1[Si](C)(C)c1ccc(OC)cc1` gave a composite z-score of -0.0471.
Then `CC(C)CNC(=O)[C@@H]1c2ccccc2C(=O)N(Cc2cc(C(F)(F)F)cc(C(F)(F)F)c2)[C@H]1c1ccc(CO)cc1`, with -0.395; and `COc1ccccc1CN1C(=O)c2ccccc2[C@@H](C(=O)NCCN2CCOCC2)[C@@H]1c1ccc(CO)cc1`, with 0.52.
In turn, `NCCCCCCNC(=O)[C@H]1C[C@H]2C(=O)NCC(=O)N2[C@H]1c1cccc(OCCO)c1` returned a composite z-score of 1.16.
Regarding `COCCOC(=O)N1C(=O)[C@@]2(c3ccccc31)[C@H](C(=O)NC[C@H](O)c1ccccc1)[C@H]1C(=O)O[C@H](c3ccccc3)[C@H](c3ccccc3)N1[C@@H]2c1ccc(OCCO)cc1`, the composite z-score was 0.646.
For `CC(C)N1CC=CC23O[C@@H]4C=CCOC(=O)[C@@H]4[C@H]2C(=O)N(CCO)[C@@H]3C1=O` (stereo partly specified), the composite z-score is -2.5.
`COC(=O)[C@@]1(Cc2ccccc2)[C@H]2c3cc(C(=O)N4CCCC4)n(C)c3C[C@H]2CN1C(=O)c1ccccc1` showed a composite z-score of -0.212.
Regarding `O=C1[C@]2(CO)C=C(Br)[C@@H](C[C@@H]2c2ccccc2)[C@@]12CO2`, the composite z-score is -0.619.
`CCCCC(O)C1C=CC2C(=O)N(C3CCCCC3)C(=O)C2N1Nc1ccc(OC)cc1` (stereo unspecified) gave a composite z-score of 0.0983.
Take `COc1ccc(C(O)C2C=CC3C(=O)N(c4ccccc4)C(=O)C3N2Nc2ccc([N+](=O)[O-])cc2)cc1OCc1ccccc1` (stereo unspecified): the composite z-score was -0.153.
The molecule `Cc1ccc(S[C@]2(C(=O)NCc3ccccc3)CC(=O)N(Cc3ccccc3)[C@@H]2c2ccc(CO)cc2)cc1` came in with a composite z-score of -0.499.
Next, `C=C(COC)/C(=C/C[C@H](OC(=O)c1ccncc1)c1cccc(OCCO)c1)c1cc(C(=O)OC)ccc1OC`: 0.63; `COC(=O)[C@@]1(Cc2ccccc2)[C@H]2c3cc(C(=O)N(C)C)n(Cc4cc(C)n(C)n4)c3C[C@H]2CN1C(=O)c1ccccc1`: 1.31; `COC(=O)[C@@]1(Cc2ccccc2N=[N+]=[N-])COC(c2ccc(OCCCO)cc2)=N1`: 0.678.
As to `CN1CCC(CCCO)=CC1c1ccc(CN2CCCC2)cc1` (stereo unspecified), the composite z-score stood at 3.12.
Turning to `CC(=CC1CCCCC1)[C@@H](NC(=O)c1ccc(C(F)(F)F)cc1)c1ccc(-c2ccccc2)cc1`, the composite z-score is -0.514.
